Assay results published in PMC5540273 (PLoS ONE, 2017).

Columns and labels:
Conditions in all cases: concentration: 1 μM, replicates: in singlicate; n = 1
LYN = tested on: LYN
LZK = tested on: T1, LZK
T1 construct: gene MAP3K13

MAK = tested on: MAK
MAP3K15 = tested on: MAP3K15
MAP3K1 = tested on: MAP3K1
MAP3K2 = tested on: MAP3K2
MAP3K3 = tested on: MAP3K3
MAP3K4 = tested on: MAP3K4
MAP4K2 = tested on: MAP4K2
MAP4K3 = tested on: MAP4K3
MAP4K4 = tested on: MAP4K4
MAP4K5 = tested on: MAP4K5
MAPKAPK2 = tested on: MAPKAPK2
MAPKAPK5 = tested on: MAPKAPK5
MARK1 = tested on: MARK1
MARK2 = tested on: MARK2
MARK3 = tested on: MARK3
MARK4 = tested on: MARK4
MAST1 = tested on: MAST1
MEK1 = tested on: T2, MEK1
T2 construct: gene MAP2K1
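Note: KINOMEscan kinase panel screen.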

Row | Compound | %Inh (LYN) [%] | %Inh (LZK) [%] | %Inh (MAK) [%] | %Inh (MAP3K15) [%] | %Inh (MAP3K1) [%] | %Inh (MAP3K2) [%] | %Inh (MAP3K3) [%] | %Inh (MAP3K4) [%] | %Inh (MAP4K2) [%] | %Inh (MAP4K3) [%] | %Inh (MAP4K4) [%] | %Inh (MAP4K5) [%] | %Inh (MAPKAPK2) [%] | %Inh (MAPKAPK5) [%] | %Inh (MARK1) [%] | %Inh (MARK2) [%] | %Inh (MARK3) [%] | %Inh (MARK4) [%] | %Inh (MAST1) [%] | %Inh (MEK1) [%]
1 | CS(=O)(=O)c1ccc(-c2c(-c3ncn[nH]3)sc(N3CCOCC3)c2C#N)cc1 | 0 | 0 | 36 | 0 | 26 | 6 | 27 | 2 | 0 | 0 | 0 | 0 | 0 | 0 | 26 | 10 | 0 | 24 | 21 | 2
2 | COc1ccc2nc(-c3cccc(C)n3)nc(Nc3ccncc3)c2c1 [GSK204919] | 0 | 0 | 25 | 0 | 22 | 0 | 0 | 9 | 0 | 12 | 0 | 0 | 17 | 0 | 0 | 0 | 0 | 0 | 0 | 0
3 | CC(C)(C)c1ccc(C(=O)Nc2cn3cc(Cl)ccc3n2)cc1 | 8 | 0 | 15 | 1 | 0 | 45 | 0 | 0 | 0 | 0 | 2 | 2 | 0 | 0 | 0 | 78 | 0 | 0 | 0 | 24
4 | O=C(Nc1n[nH]c2nc(-c3nccs3)c(Br)cc12)C1CC1 [SB-742251] | 19 | 26 | 33 | 0 | 21 | 0 | 0 | 0 | 0 | 0 | 4 | 1 | 0 | 0 | 0 | 0 | 0 | 0 | 20 | 0
5 | Fc1cc(Cl)ccc1Nc1ccnc2cc(-c3ccc(CN4CCCCC4)o3)ccc12 [GW560116] | 0 | 7 | 52 | 0 | 0 | 0 | 0 | 0 | 0 | 0 | 0 | 0 | 0 | 0 | 0 | 0 | 0 | 0 | 43 | 4
6 | Cl.O=C(Nc1cccc(-c2nn3ncccc3c2-c2ccnc(Nc3cccnc3)n2)c1)c1c(F)cccc1F [GSK312879] | 18 | 0 | 25 | 24 | 24 | 16 | 0 | 4 | 0 | 3 | 2 | 5 | 21 | 0 | 0 | 0 | 0 | 0 | 6 | 0
7 | Cc1ccc(NC(=O)Nc2cccc(Cl)c2)cc1-c1ccc(C(=O)Nc2ccncc2)cc1 [GSK1398468] | 0 | 0 | 19 | 0 | 0 | 0 | 0 | 7 | 0 | 0 | 0 | 0 | 0 | 0 | 26 | 0 | 0 | 12 | 0 | 100
8 | COc1cc2nccc(Nc3ccc(NC(=O)c4ccc(C)cc4)c(O)c3)c2cc1OC.Cl [GW440132] | 28 | 0 | 13 | 13 | 10 | 9 | 0 | 2 | 0 | 8 | 0 | 3 | 8 | 0 | 0 | 0 | 0 | 14 | 0 | 8
9 | Cc1cccc(-c2nc(-c3ccc(S(C)(=O)=O)cc3)sc2-c2ccnc(NCCc3ccccc3)c2)c1 | 5 | 2 | 0 | 10 | 0 | 0 | 0 | 16 | 15 | 0 | 0 | 0 | 0 | 0 | 0 | 11 | 0 | 0 | 0 | 0
10 | Cc1cccc(-c2cc(Nc3ccncc3)c3ccccc3n2)n1 [GSK223675] | 0 | 0 | 22 | 0 | 5 | 0 | 0 | 21 | 0 | 0 | 0 | 0 | 13 | 0 | 0 | 0 | 0 | 0 | 0 | 0
